PubChem BioAssay (NCI)
The panel holds about 83,000 compounds, 20% with a hit somewhere; the sample as a whole holds those more often.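 Step 1: grow cells in 96-well plates. Step 2: add test compound at a single concentration. Step 3: incubate 48 h. Step 4: record percent growth.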 Activity calls are given as the source filed them. The calls were made as follows: active = growth percent below 10; inactive = the rest.

Assays:
Test in all cases: NCI-60 one-dose screen, 48 h (100 = growth as untreated, 0 = no growth, -100 = all killed)
Conditions in all cases: 10 µM unless noted
SK-MEL-2 melanoma = tested on: SK-MEL-2 melanoma
EKVX NSCLC = tested on: EKVX NSCLC
SN12C renal = tested on: SN12C renal
UO-31 renal = tested on: UO-31 renal
TK-10 renal = tested on: TK-10 renal
ACHN renal = tested on: ACHN renal
A498 renal = tested on: A498 renal
CCRF-CEM leukemia = tested on: CCRF-CEM leukemia
MOLT-4 leukemia = tested on: MOLT-4 leukemia
SR leukemia = tested on: SR leukemia
RPMI-8226 leukemia = tested on: RPMI-8226 leukemia
OVCAR-8 ovarian = tested on: OVCAR-8 ovarian
OVCAR-5 ovarian = tested on: OVCAR-5 ovarian
OVCAR-4 ovarian = tested on: OVCAR-4 ovarian
SK-OV-3 ovarian = tested on: SK-OV-3 ovarian
IGROV1 ovarian = tested on: IGROV1 ovarian
OVCAR-3 ovarian = tested on: OVCAR-3 ovarian
HS 578T breast = tested on: HS 578T breast
NCI/ADR-RES ovarian = tested on: NCI/ADR-RES ovarian
T-47D breast = tested on: T-47D breast

Measured: growth

CC(=O)Nc1nc2c(c(N)c1C#N)C(c1cccc(Cl)c1)C1=C(CCCC1=O)N2c1sc2c(c1C#N)CCCC2 (centres undefined)
inactive: SK-MEL-2 melanoma 55.5% | EKVX NSCLC 35.9% | SN12C renal 52.3% | UO-31 renal 37.1% | TK-10 renal 44.5% | ACHN renal 53.3% | A498 renal 62.4% | CCRF-CEM leukemia 50.4% | MOLT-4 leukemia 12.6% | SR leukemia 26% | RPMI-8226 leukemia 22% | OVCAR-8 ovarian 37% | OVCAR-5 ovarian 87.1% | OVCAR-4 ovarian 57.5% | SK-OV-3 ovarian 54.7% | IGROV1 ovarian 59.4% | OVCAR-3 ovarian 56.1% | HS 578T breast 73.7% | NCI/ADR-RES ovarian 46.7%

Nc1c(C(=O)Nc2cccc3ccccc23)sc2nc3c(cc12)CCCCC3
active: A498 renal -1.52% | CCRF-CEM leukemia 9.18% | OVCAR-3 ovarian -25.2%
inactive: SK-MEL-2 melanoma 50.5% | EKVX NSCLC 40.4% | SN12C renal 43.4% | UO-31 renal 51.9% | TK-10 renal 62.8% | ACHN renal 53.6% | MOLT-4 leukemia 15.9% | SR leukemia 19.9% | RPMI-8226 leukemia 24.9% | OVCAR-8 ovarian 21.4% | OVCAR-5 ovarian 44.1% | OVCAR-4 ovarian 56.6% | SK-OV-3 ovarian 29.1% | IGROV1 ovarian 44.3% | HS 578T breast 30% | NCI/ADR-RES ovarian 20.3% | T-47D breast 46.7%

COC1=CC2C=C(C3N(c4ccccc4)NC(=O)[C@@H]4CCCN34)C(=O)NC2C=C1 (some centres undefined)
inactive: SK-MEL-2 melanoma 97.9% | EKVX NSCLC 96.7% | SN12C renal 107% | UO-31 renal 86.9% | TK-10 renal 100% | ACHN renal 102% | A498 renal 95.9% | CCRF-CEM leukemia 113% | MOLT-4 leukemia 124% | SR leukemia 105% | RPMI-8226 leukemia 110% | OVCAR-8 ovarian 110% | OVCAR-5 ovarian 107% | OVCAR-4 ovarian 96.8% | SK-OV-3 ovarian 104% | IGROV1 ovarian 105% | OVCAR-3 ovarian 104% | HS 578T breast 99% | NCI/ADR-RES ovarian 101%

O=C(CSC(=S)N1CCCCC1)Nc1ccccc1
inactive: SK-MEL-2 melanoma 92.1% | EKVX NSCLC 106% | SN12C renal 106% | UO-31 renal 86.5% | TK-10 renal 85.8% | ACHN renal 98.8% | A498 renal 99.5% | CCRF-CEM leukemia 89.9% | MOLT-4 leukemia 86.5% | SR leukemia 87.1% | RPMI-8226 leukemia 84.6% | OVCAR-8 ovarian 99.4% | OVCAR-5 ovarian 106% | OVCAR-4 ovarian 109% | SK-OV-3 ovarian 106% | IGROV1 ovarian 103% | OVCAR-3 ovarian 107% | HS 578T breast 106% | NCI/ADR-RES ovarian 102% | T-47D breast 81.7%

O=C(NC[C@H](O)CN1CCc2ccccc2C1)c1cc(NC2COC2)ncn1
inactive: SK-MEL-2 melanoma 94.4% | EKVX NSCLC 111% | SN12C renal 95.5% | UO-31 renal 78.2% | TK-10 renal 96.4% | ACHN renal 95.9% | A498 renal 116% | CCRF-CEM leukemia 98.3% | MOLT-4 leukemia 88% | SR leukemia 97.2% | RPMI-8226 leukemia 107% | OVCAR-8 ovarian 97.3% | OVCAR-5 ovarian 96.4% | OVCAR-4 ovarian 91.5% | SK-OV-3 ovarian 107% | IGROV1 ovarian 76.9% | OVCAR-3 ovarian 104% | HS 578T breast 122%

c1ccc2c3c([nH]c2c1)C(c1ccc(C2NCCc4c2[nH]c2ccccc42)cc1)NCC3 (centres undefined)
inactive: EKVX NSCLC 20.6% | SN12C renal 41.6% | TK-10 renal 63.4% | A498 renal 116% | OVCAR-5 ovarian 77% | OVCAR-4 ovarian 23.5% | SK-OV-3 ovarian 49.1% | IGROV1 ovarian 25.8% | NCI/ADR-RES ovarian 63.1%
active: SK-MEL-2 melanoma -13% | UO-31 renal -0.102% | ACHN renal -73.1% | CCRF-CEM leukemia -16.7% | MOLT-4 leukemia -62% | SR leukemia -51.5% | RPMI-8226 leukemia -40.3% | OVCAR-8 ovarian -41.4% | OVCAR-3 ovarian -65.3% | HS 578T breast -16.8%

CC(=O)Oc1c2c(nc3c1c1ccccc1n3Cc1ccccc1)-c1ccccc1C2
inactive: SK-MEL-2 melanoma 71.4% | EKVX NSCLC 80.8% | SN12C renal 85.8% | UO-31 renal 58.2% | TK-10 renal 114% | ACHN renal 85.7% | A498 renal 82% | CCRF-CEM leukemia 91.5% | MOLT-4 leukemia 72.6% | SR leukemia 86.2% | RPMI-8226 leukemia 73.3% | OVCAR-8 ovarian 88.4% | OVCAR-5 ovarian 97% | OVCAR-4 ovarian 83.9% | SK-OV-3 ovarian 92% | IGROV1 ovarian 81.1% | OVCAR-3 ovarian 79% | HS 578T breast 94.4% | NCI/ADR-RES ovarian 85.5%

CCC[S@@](=O)c1ccc2nc(NC(=O)OC)[nH]c2c1
inactive: SK-MEL-2 melanoma 95.1% | EKVX NSCLC 90.2% | SN12C renal 96.4% | UO-31 renal 90.9% | TK-10 renal 91.9% | ACHN renal 102% | A498 renal 87.6% | CCRF-CEM leukemia 86.4% | MOLT-4 leukemia 74.5% | SR leukemia 41.6% | RPMI-8226 leukemia 95% | OVCAR-8 ovarian 77.1% | OVCAR-5 ovarian 102% | OVCAR-4 ovarian 98.9% | SK-OV-3 ovarian 63.6% | IGROV1 ovarian 91.3% | OVCAR-3 ovarian 93.5% | HS 578T breast 91.2% | NCI/ADR-RES ovarian 91.5% | T-47D breast 78.1%
